GBA activity = alters purified human glucocerebrosidase activity. purified enzyme, resorufin glucoside fluorescence (screen aimed at inhibitors), 20 min. Potency, µM. AID 360. P04062. 48,000 tested, 1.1% active; in the data active means potency below about 15 µM; inconclusive means mostly about 16 µM to 33 µM;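 further: the screen sought inhibitors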
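Wild-type enzyme at 0.2 nM final in 50mM citric acid/KH2PO4, 10mM sodium taurocholate, 0.01% tween-20, pH 5.9, with resorufin beta-D-glucopyranoside at 30 uM final. Compounds titrated, 20 min at RT, red fluorescence read; AC50 from titration.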
Luciferase inh = blocks Photinus pyralis firefly luciferase activity; P08659; purified firefly luciferase, luminescence, 8 min; Potency, µM (highest dose often 57.1 µM), for inactives: at the highest dose activity change, negative = inhibition, most hits filed as inhibitors; 72,000 tested, 2.2% active; AID 411; further: on the % scale 0 is the no-effect control and ±100 the full control effect; nearly all actives have a fitted effect of over 40% in size
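Luminescence read-out after 8 min at room temperature; enzyme reaction used luciferin plus 10 uM ATP (linear range) in imidazole buffer pH 7.2 with KCl, MgCl2, Tween 20 and BSA. Each sample was run as a titration.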
HEK293 cAMP cs = parental HEK293 cAMP activation (counter-screen). parental HEK293 CNG cAMP sensor, membrane potential fluorescence. Potency, µM (top dose mostly 57.1 µM), for the others: top-dose activation, most hits filed as activators. 73,000 tested, 2.5% active; further: % of control where 0% means no effect; nearly all actives have a fitted effect of over 55% in size
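Counterscreen for endogenous-receptor signalling: CNG-channel HEK 293 cells report cAMP rise by membrane depolarization. After 60 min dye equilibration with 100 uM RO 20-1724, compounds incubated 30 min before bottom-read fluorescence at 590 nm.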
PK Bst = alters activity of Bacillus stearothermophilus pyruvate kinase; purified pyruvate kinase, luminescence ATP production; ribose 5-phosphate activator present at AC10; AID 361; 51,000 tested, 1.2% active; Potency, µM; in the data active means potency below about 11 µM; inconclusive means mostly about 12 µM to 25 µM;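 the screen sought inhibitors and activators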;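 further: scaled between full activation by ribose 5 phosphate and full inhibition by luteolin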
TSHR ag = agonists of human thyroid stimulating hormone receptor | HEK293-CNG-TSHR cells (CNG channel as cAMP sensor), membrane potential dye, cAMP | Potency, µM (highest dose often 57.1 µM), for the others: top-dose activation, hits mostly activators | 73,000 tested, 0.48% active | AID 926; active means well fitted activation curve with a large enough effect in the main read-out, with a control signal flat, not every such curve was filed as active; inconclusive means small, poorly fitted or top-dose-only effect, or a change in a side signal; inactive means no such curve, though single readings can be large or run the other way; % of control where 0% means no effect;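 further: the control signal comes from parental cells without the receptor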
Target sequence (P16473 whole entry, looked up): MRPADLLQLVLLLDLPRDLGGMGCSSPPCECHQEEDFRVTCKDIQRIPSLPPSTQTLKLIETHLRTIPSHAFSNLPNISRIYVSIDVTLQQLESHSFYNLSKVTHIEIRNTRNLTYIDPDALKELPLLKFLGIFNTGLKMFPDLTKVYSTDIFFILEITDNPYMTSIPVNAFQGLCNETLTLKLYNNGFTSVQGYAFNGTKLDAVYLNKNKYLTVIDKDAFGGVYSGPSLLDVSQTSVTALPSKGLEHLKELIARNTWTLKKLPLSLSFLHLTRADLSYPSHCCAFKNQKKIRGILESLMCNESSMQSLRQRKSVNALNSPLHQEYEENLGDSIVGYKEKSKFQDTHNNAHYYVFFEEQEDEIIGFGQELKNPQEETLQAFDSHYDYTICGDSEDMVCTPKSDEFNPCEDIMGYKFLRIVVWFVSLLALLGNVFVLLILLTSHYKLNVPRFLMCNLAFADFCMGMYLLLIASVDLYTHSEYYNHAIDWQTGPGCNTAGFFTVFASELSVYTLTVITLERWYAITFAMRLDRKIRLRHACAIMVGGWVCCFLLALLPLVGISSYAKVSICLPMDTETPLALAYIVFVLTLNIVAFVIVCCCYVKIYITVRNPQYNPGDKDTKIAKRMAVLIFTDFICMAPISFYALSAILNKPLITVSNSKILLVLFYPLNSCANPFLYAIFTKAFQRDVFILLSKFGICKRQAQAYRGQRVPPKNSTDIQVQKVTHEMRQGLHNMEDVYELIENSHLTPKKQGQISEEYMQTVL
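HEK 293 cells stably expressing TSHR and a modified CNG channel, with CNG-only parental cells as counterscreen, were preloaded 60 min at room temperature with membrane potential dye containing 100 uM RO 20-1724. Compound exposure was 30 min, and depolarization was read as fluorescence at 590 nm.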
* hit, by the source's call; [ ] = another dose, or the depositor's remark. A selection: hits, their analogues and other compounds. The true share with any hit is near 5.8%. Unless noted, the call rests on the fitted dose curve; in most records, active means well fitted curve in the direction sought with a large enough effect; inconclusive means small, poorly fitted or top-dose-only effect, or another doubt; inactive means no such curve, though single readings can be large; an effect the other way counts as inactive or inconclusive. Potency means the concentration at half of the fitted maximal effect.

For Cc1ccc(N(Cc2ccco2)C(=O)c2cccc(S(=O)(=O)N(C)C)c2)cc1 the results were Luciferase inh 1%, HEK293 cAMP cs 20%, PK Bst >57 and TSHR ag 20µM*.
For Cc1ccc(-c2nc(C#N)c(N3CCCCC3)o2)cc1 the results were Luciferase inh -3%, HEK293 cAMP cs 10% and TSHR ag 20%.
NC(N)=N/N=C(\c1ccc(Cl)cc1)C1CC1 was read as Luciferase inh 1%[11.4 µM], HEK293 cAMP cs 4%[11.4 µM] and TSHR ag 1%[11.4 µM].
Screening Cc1ccc(-n2nnc3c(=O)n(Cc4cccc(C)c4)cnc32)cc1 returned Luciferase inh -1% and HEK293 cAMP cs 12%.
Screening COc1ccc(B(O)O)cc1 returned HEK293 cAMP cs 13% and TSHR ag 2%.
`O[C@@](CCN1CCCCC1)(c1ccccc1)C1CCCCC1` gave Luciferase inh -3%[25.5 µM], HEK293 cAMP cs 32%[25.6 µM] and TSHR ag inconclusive.
COc1cccc(-c2cc(N(C)Cc3ccco3)ncn2)c1 was read as Luciferase inh -10%[2.29 µM], HEK293 cAMP cs 21% and TSHR ag -2%.
For Cc1c(N=C/C=C/c2ccccc2)cnn1C the results were GBA activity >77, Luciferase inh 16µM*, HEK293 cAMP cs 6% and TSHR ag 5%.
Screening CCN(CC)CCNC(=O)c1ccc(Cc2nc3ccccc3[nH]2)cc1 returned HEK293 cAMP cs -18% and TSHR ag 16%.
For CCOC(=O)c1cnc2c(-c3ccccc3)c(C)nn2c1N the results were GBA activity >77, Luciferase inh 1%, HEK293 cAMP cs inconclusive, PK Bst >57 and TSHR ag inconclusive.
`O=Cc1ccc(OC2C=CC(c3ccccc3)OC2CO)cc1` (stereo not given) gave HEK293 cAMP cs -1%[11.4 µM] and TSHR ag 4%[11.4 µM].
`CCC[C@@H]1C[C@@]1(CCC)C(NP(=O)(c1ccccc1)c1ccccc1)c1ccc(Cl)cc1` (stereo not given in full) gave HEK293 cAMP cs 13µM* and TSHR ag inconclusive.
Screening CCc1ccc(-c2nnn(CCC(=O)OC)n2)cc1 returned GBA activity >77, Luciferase inh -30%, HEK293 cAMP cs 7.9µM* and TSHR ag inconclusive.
Cc1ccc(NCc2nc3ccccc3n2C)cc1 was read as GBA activity >77, Luciferase inh 13µM*, HEK293 cAMP cs -4%, PK Bst inconclusive and TSHR ag -12%.
Screening NC(=NC1C2CC3CC(C2)CC1C3)Nc1ccc(I)cc1 (stereo not given) returned Luciferase inh 1%, HEK293 cAMP cs 29% and TSHR ag 8%.
Screening CC(C)c1ccc(-c2nnn(CCC(=O)O)n2)cc1 returned GBA activity >77, Luciferase inh inconclusive, HEK293 cAMP cs 21% and TSHR ag -4%.
COc1ccccc1-c1cncnc1NCc1ccccc1 was read as Luciferase inh 0%[2.29 µM], HEK293 cAMP cs inconclusive and TSHR ag inconclusive.
`N#Cc1nc(-c2ccc(F)cc2)oc1N1CCCC1` gave Luciferase inh 1%[25.5 µM] and PK Bst 9.5*.
Screening Clc1ccc2c(c1)C1OCCC1C(c1ccco1)N2 (stereo not given) returned GBA activity >77, Luciferase inh 16µM*, HEK293 cAMP cs -12% and PK Bst 9.6*.
For Brc1ccc(-c2nc(-c3ccncc3)no2)o1 the results were GBA activity >77, Luciferase inh -2%, HEK293 cAMP cs 1%, PK Bst >57 and TSHR ag -3%.
For O=C(O)CSc1cc(-c2ccccc2)nc2ccccc12 the results were Luciferase inh 5%[11.4 µM], HEK293 cAMP cs 16%[11.4 µM] and TSHR ag 2%[11.4 µM].
CCCC(c1nnnn1Cc1cccs1)N1CCN(c2ccc(OC)cc2)CC1 (stereo not given) was read as GBA activity >77, Luciferase inh 3%, HEK293 cAMP cs inconclusive, PK Bst >57 and TSHR ag inconclusive.
Screening CN(C)Cc1ccccc1-c1nc(N2CCOCC2)c2ccccc2n1 returned Luciferase inh 0%[2.29 µM], HEK293 cAMP cs 7.9µM* and TSHR ag inconclusive.
Cc1nc(N2CCN(c3ccccc3)CC2)c2c3c(sc2n1)CCC3 was read as Luciferase inh 0%, HEK293 cAMP cs -3% and TSHR ag 16µM*.
Cc1cccc(OCCCCCn2ccnc2)c1C was read as Luciferase inh 0%, HEK293 cAMP cs 32µM* and TSHR ag inconclusive.
COc1ccc(N/C=C(\C#N)c2nc3ccccc3n2C)c(OC)c1 was read as Luciferase inh 4µM* and PK Bst 10*.
For O=C(O)C(Cc1ccccc1)Cc1ccccc1 the results were Luciferase inh 1%[11.4 µM], HEK293 cAMP cs 13%[11.4 µM] and TSHR ag 11%[11.4 µM].
Screening COc1ccc(-c2csc(NCc3ccco3)n2)cc1 returned GBA activity >77, Luciferase inh 5µM*, HEK293 cAMP cs -5%, PK Bst 4.6* and TSHR ag -15%.
For COc1ccccc1-c1nnc2sc(-c3cc4ccccc4o3)nn12 the results were GBA activity >77, Luciferase inh -1%, HEK293 cAMP cs 25µM* and TSHR ag inconclusive.
O=C1CCC[C@H]1C(=O)Nc1ccc2ccccc2c1 was read as Luciferase inh 1%[11.4 µM], HEK293 cAMP cs 4%[11.4 µM] and TSHR ag 7%[11.4 µM].
`CCC=O` gave HEK293 cAMP cs 12% and TSHR ag 4%.

Source: PubChem
